{
  "source": "PubChem BioAssay (NCATS)",
  "note": "Results filed as inconclusive are left out. Entries that show only a call come without a potency. Unmarked numbers belong to inactive results. Activity calls are given as the source filed them. Calls follow the shape of the dose curve; as a rule, active = well fitted inhibition curve with a large enough effect; inconclusive = small, poorly fitted or top-dose-only effect; inactive = no such curve, though single readings can be large or run the other way.",
  "data": [
    {"system": "Zika virus NS2B-NS3 protease (unlinked complex)", "assay": "Primary screen GU Rhodamine qHTS for Zika virus inhibitors: Unlinked NS2B-NS3 protease assay (AID 1347159); also: nearly all actives have a fitted effect of over 60% in size", "details": "Recombinant ZIKV NS2B-NS3 protease, Rhodamine110 substrate fluorescence; series mostly up to 107 µM", "in_short": "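Percent inhibition came from the 15-min rise in Rhodamine110 fluorescence (1.5 microM substrate, ~15% conversion), normalized to no-inhibitor and no-enzyme wells and Hill-fitted. Unlinked protease, 25 nM, pH 8.0 Tris buffer; compounds up to 114 microM, 15-min preincubation.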", "values": [
      {"compound": "CCCCNc1ncc(C(=O)NCc2ccc(-n3ccnc3)cc2)c(NC2CCC(O)CC2)n1", "note": "(configuration not stated)", "Potency": "inactive"},
      {"compound": "Cc1cc2c(N3CCCC3)nc(N3CCCC3)nc2n1C", "Potency": "inactive"},
      {"compound": "O=C(NC1CCC1)c1ccc(C#Cc2cccc(F)c2)nc1", "Potency": "inactive"},
      {"compound": "CCOc1nc(NC(=O)Cc2cc(OC)ccc2OC)cc(N)c1C#N", "Potency": "inactive"}
    ]},
    {"system": "Zika virus NS2B-NS3 protease (linked construct)", "assay": "Primary screen NINDS Rhodamine qHTS for Zika virus inhibitors (AID 1347160); also: nearly all actives have a fitted effect of over 55% in size", "details": "purified NS2B-NS3 protease, Rhodamine110 substrate fluorescence; series mostly up to 57.1 µM", "in_short": "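Rhodamine110-peptide cleavage (1.5 µM substrate) by 25 nM linked NS2B-NS3 enzyme at pH 8.0 (Tris, Tween 20), after 15 min RT preincubation with compounds; 15-min fluorescence change normalized to controls and Hill-fitted.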", "values": [
      {"compound": "O=C(c1ccccn1)N(Cc1cccs1)C1(C(=O)NC2CCCCC2)CCCCC1", "Potency": "inactive"},
      {"compound": "COc1ccc(NC(=O)C2C[C@H](C)CC[C@H]2C(C)C)cc1", "note": "(some centres not stated)", "Potency": "inactive"},
      {"compound": "Cc1ccc(NC(=O)N2CCN(c3nc(N)nc4sc(-c5cccnc5)nc34)CC2)cc1", "Potency": "inactive"},
      {"compound": "Cc1ccc(CNc2ncnc3ccc(-c4ccc(CO)o4)cc23)o1", "Potency": "inactive"},
      {"compound": "COc1ccccc1OCCN1CC(COc2cccc3[nH]c4ccccc4c23)OCC1=O", "note": "(configuration not stated)", "Potency": "inactive"},
      {"compound": "CCC(C)C1NC(=O)C(Cc2ccccc2)NC(=O)C(CCCCCC(=O)C(O)CO)NC(=O)C2CCCCN2C1=O", "note": "(configuration not stated)", "Potency": "inactive"},
      {"compound": "CCN(c1cc(-c2ccc(CN3CCOCC3)cc2)cc(C(=O)NCc2c(C)cc(C)[nH]c2=O)c1C)C1CCOCC1", "Potency": "inactive"},
      {"compound": "CCCc1cc(C)[nH]c(=O)c1CNC(=O)c1cc(-c2ccnc(N3CCN(C)CC3)c2)cc2c1cnn2C(C)C", "Potency": "inactive"},
      {"compound": "O=C(NCCCNC(=O)c1ccc[nH]c1=O)c1cc(-c2ccccc2)on1", "Potency": "inactive"},
      {"compound": "COc1cc(C(C)C)c(Oc2cnc(N)nc2N)cc1I", "Potency": "inactive"},
      {"compound": "COc1ccncc1C(=O)NC(=O)Nc1ccc(-c2ccccc2)c(C(F)(F)F)c1", "Potency": "inactive"},
      {"compound": "Cc1cc(C(=O)Cn2cc(C#N)ccc2=O)c(C)n1Cc1ccccc1", "Potency": "inactive"},
      {"compound": "Fc1ccc(-n2cc(CCCCN3CCC4(CC3)OCc3ccccc34)c3ccccc32)cc1", "Potency": "inactive"},
      {"compound": "CCCC1(CCC)CCC2(CCN(CCCN(CC)CC)C2)CC1", "Potency": "inactive"},
      {"compound": "CC(=O)O[C@H]1C[C@H](OC(C)=O)[C@]2(C)[C@H](CC[C@@]34O[C@@H]3C3=C(C)C(=O)O[C@@H]3C[C@H]42)C1(C)C", "Potency": "inactive"},
      {"compound": "C=CC(=O)N1CCC[C@@H](n2nc(-c3cccc(C(=O)Nc4ccc(C(C)C)c(C)c4)c3)c3c(N)ncnc32)C1", "Potency": "inactive"},
      {"compound": "CC(=O)O[C@@H]1[C@H](O[C@@H]2O[C@@H](CO)[C@H](O)[C@H]2O)[C@@H](O[C@@H]2O[C@@H](C)[C@H](O[C@@H]3OC[C@@H](O)[C@H](O)[C@H]3O)[C@@H](O)[C@H]2O)[C@H](OC(=O)[C@]23CCC(C)(C)C[C@H]2C2=CCC4[C@@]5(C)CC[C@H](O[C@@H]6O[C@H](C(=O)O)[C@@H](O)[C@H](O)[C@H]6O[C@@H]6O[C@H](CO)[C@H](O)[C@H](O)[C@H]6O)[C@@](C)(C=O)C5CC[C@@]4(C)[C@]2(C)C[C@H]3O)O[C@@H]1C", "note": "(some centres not stated)", "activity change, negative = inhibition": "10.8% [at 10.7 µM]"},
      {"compound": "COc1cc(/C=C2\\CCCN([C@@H](C)c3ccc(F)cc3)C2=O)ccc1-n1cnc(C)c1", "Potency": "inactive"},
      {"compound": "CC(C)S(=O)(=O)c1ccc2nccc(Nc3ccc4scnc4c3)c2c1", "Potency": "inactive"},
      {"compound": "COc1ccccc1C(=O)Nc1cc2c(cc1N1CCCC1)n(C)c(=O)n2C", "Potency": "inactive"},
      {"compound": "Cc1ccc(S(=O)(=O)NCc2ccc(C(=O)NCCN(Cc3ccccc3)C(C)C)cc2)cc1", "Potency": "inactive"},
      {"compound": "COc1ccc(-c2ccc3c(N4CCOCC4C)nc(N4CCOCC4C)nc3n2)cc1CO", "note": "(configuration not stated)", "Potency": "inactive"},
      {"compound": "Cn1c(=O)c(F)c(Nc2ccc(I)cc2F)c2c(=O)n(CC(O)CO)cnc21", "note": "(configuration not stated)", "Potency": "inactive"},
      {"compound": "COC1CC(=O)C23C(=O)NC(Cc4c[nH]c5ccccc45)C2C(C)C2(C)OC2C3/C=C/CC(C)CC1O", "note": "(configuration not stated)", "Potency": "inactive"},
      {"compound": "Cc1ccc(C)c(NS(=O)(=O)c2cc(C(=O)Nc3ccccc3-c3ccccc3)ccc2C)c1", "Potency": "inactive"},
      {"compound": "COc1ccc(C2(N(C)C(=O)c3ccc(NC(=O)c4ccco4)cc3)CCOCC2)cc1", "Potency": "inactive"},
      {"compound": "C=C1C(=O)OC2CC(C)=C(C(C)CCCOC(C)=O)C(OC(=O)CC(C)CC)C12", "note": "(configuration not stated)", "Potency": "inactive"},
      {"compound": "CCCc1cc2c(N3CCN(C4=NCC(C)(C)S4)CC3)ncnc2s1", "Potency": "inactive"},
      {"compound": "CCCC(CCC)C(=O)NCc1ccc2c(cnn2-c2ccccc2OC)c1", "Potency": "inactive"},
      {"compound": "CN1CCc2cc3c(cc2C(=O)Cc2cc4c(cc2C1)OCO4)OCO3", "Potency": "inactive"},
      {"compound": "C[C@@H](NC(=O)c1ccc(C#Cc2cccc(F)c2)cn1)C(C)(C)O", "Potency": "inactive"},
      {"compound": "CC(=O)N1CCN(CCOc2ccc(C3CCN(C4=Nn5c(nnc5C(F)(F)F)CC4)CC3)cc2)CC1", "Potency": "inactive"},
      {"compound": "CC(=O)OC/C(=C/C(=O)O)CC[C@@H]1C(C=O)=CC[C@@H]2C(C)(C)CCC[C@@]12C", "Potency": "inactive"}
    ]}
  ]
}
